In PubChem BioAssay (Tox21):
Records with an inconclusive call do not appear. Where a call stands in place of a potency, no number is given. The source made the active and inactive calls. Calls come from the whole dose curve.

Biological target: Muscarinic acetylcholine receptor M1 (Homo sapiens) (UniProt P11229)
Test: Cholinergic receptor muscarinic 1 (CHRM1) small molecule antagonists, cell-based qHTS assay (AID 1963588); note: nearly all actives have a fitted effect of over 40% in size
In short: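 CHRM1-CHO calcium-flux assay, antagonist mode. Cells were seeded 18 h, dye-loaded 1 h at 37 C and given compound for 5 min at RT, then acetylcholine was added at 50nM. FDSS fluorescence was read 3 min; 15 concentrations, three runs.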
Potency is the fitted concentration of half-maximal effect.

Chain of Muscarinic acetylcholine receptor M1 (Homo sapiens) (P11229 whole entry, looked up): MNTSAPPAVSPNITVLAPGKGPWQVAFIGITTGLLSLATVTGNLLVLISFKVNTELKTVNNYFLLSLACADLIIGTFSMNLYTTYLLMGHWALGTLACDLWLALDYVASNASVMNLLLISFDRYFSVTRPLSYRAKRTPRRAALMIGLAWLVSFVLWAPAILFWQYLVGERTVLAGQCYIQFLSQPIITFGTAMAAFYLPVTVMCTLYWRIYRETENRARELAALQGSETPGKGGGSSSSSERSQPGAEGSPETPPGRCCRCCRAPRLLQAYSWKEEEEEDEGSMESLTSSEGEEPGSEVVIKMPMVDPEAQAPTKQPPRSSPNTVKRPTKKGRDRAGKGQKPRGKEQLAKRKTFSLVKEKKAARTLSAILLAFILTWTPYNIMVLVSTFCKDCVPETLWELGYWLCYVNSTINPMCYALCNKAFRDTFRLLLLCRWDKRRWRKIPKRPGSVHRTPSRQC

In the case of `CC(=O)OC(C)(C)C1CC=C(C)CC1` (centres undefined), the Potency is reported as “inactive”.
`O=C(O)CC(C(=O)O)C(CC(=O)O)C(=O)O` (centres undefined) was tested, and the Potency was “inactive”.
For `CCCCCCCCCCCCCCCC[N+](C)(C)Cc1ccccc1`, the Potency was 410 nM (active).
In the case of `NC(=O)N/N=C/c1ccc([N+](=O)[O-])o1`, the Potency is reported as “inactive”.
In the case of `C=CC(=O)OCCC(=O)O`, the Potency is reported as “inactive”.
`CC1=C(/C=C/C(C)=C/C=C/C(C)=C/CO)C(C)(C)CCC1` was tested, and the Potency was “inactive”.
For `OC[C@H]1O[C@@H](Oc2ccc(O)cc2)[C@H](O)[C@@H](O)[C@@H]1O`, the Potency was “inactive”.
For `O=C(O)CCCCCCCCC(=O)O`, the Potency was “inactive”.
`CCCCOCCO` was tested, and the Potency was “inactive”.
For `NCCS(=O)(=O)O`, the Potency was “inactive”.
`CCN=c1cc2oc3cc(NCC)c(C)cc3c(-c3ccccc3C(=O)OCC)c-2cc1C` was tested, and the Potency was “inactive”.
In the case of `Cc1ccc(O)cc1`, the Potency is reported as “inactive”.
In the case of `CCCc1c(OCCCCc2nn[nH]n2)ccc(C(C)=O)c1O`, the Potency is reported as “inactive”.
With `CC(O)COCC(C)O` (centres undefined) the Potency was “inactive”.
`CCCCC(CC)COC(=O)CCCCC(=O)OCC(CC)CCCC` (centres undefined) was tested, and the Potency was “inactive”.
In the case of `CCCCCC1C(=O)CCC1CC(=O)OC` (centres undefined), the Potency is reported as “inactive”.
For `CC(C)CCCCCCCOC(=O)CCCCC(=O)OCCCCCCCC(C)C`, the Potency was “inactive”.
`CCCCOC(=O)CCCCCCCCC(=O)OCCCC` was tested, and the Potency was “inactive”.
With `CC(=O)c1ccccc1` the Potency was “inactive”.
In the case of `CC(=O)C(C)C`, the Potency is reported as “inactive”.
For `OC[C@@H](O)[C@@H](O[C@@H]1O[C@H](CO)[C@H](O)[C@H](O)[C@H]1O)[C@H](O)[C@@H](O)CO`, the Potency was “inactive”.
`Cc1ccc(O)c(-n2nc3ccccc3n2)c1` was tested, and the Potency was “inactive”.
For `NC(=O)NC1NC(=O)NC1=O` (centres undefined), the Potency was “inactive”.
In the case of `O=C(OCc1ccccc1)c1ccc(O)cc1`, the Potency is reported as “inactive”.
For `CC(C)OB(OC(C)C)OC(C)C`, the Potency was “inactive”.
With `COC(=O)c1ccc(C)cc1` the Potency was “inactive”.
`Nc1cc(Cl)c(-c2cc(Cl)c(N)cc2Cl)cc1Cl` was tested, and the Potency was “inactive”.
`COc1ccc([N+](=O)[O-])cc1N` was tested, and the Potency was “inactive”.
In the case of `COC(=O)c1cccnc1`, the Potency is reported as “inactive”.
With `ClC1=C(Cl)C(Cl)(Cl)C(Cl)=C1Cl` the Potency was “inactive”.
With `CCC(C)C=O` (centres undefined) the Potency was “inactive”.
`CCCCC/C=C\C/C=C\CCCCCCCC(=O)O` was tested, and the Potency was “inactive”.
For `Cc1ccc(C)c(O)c1C`, the Potency was “inactive”.
For `CCOC(=O)/C=C\C(=O)OCC`, the Potency was “inactive”.
For `Cc1ccc2ncccc2c1`, the Potency was “inactive”.
`O=[N+]([O-])c1cccc(Cl)c1` was tested, and the Potency was “inactive”.
With `O=c1cc[nH]c(=O)[nH]1` the Potency was “inactive”.
`c1cnc2c(c1)ccc1cccnc12` was tested, and the Potency was “inactive”.
With `O=S1(=O)CCCO1` the Potency was “inactive”.
In the case of `CCCCCCCCCC(=O)O`, the Potency is reported as “inactive”.
In the case of `COC(=O)CC(=O)OC`, the Potency is reported as “inactive”.
In the case of `O=C1CCCC1`, the Potency is reported as “inactive”.
`O=C(O)c1ccc(S(=O)(=O)N(Cl)Cl)cc1` was tested, and the Potency was “inactive”.
`[O-]/[N+](=N\O)c1ccccc1` was tested, and the Potency was “inactive”.
`CC1(C)S[C@@H]2[C@H](NC(=O)COc3ccccc3)C(=O)N2[C@H]1C(=O)O` was tested, and the Potency was “inactive”.
With `COc1ccc(C)cc1N` the Potency was “inactive”.
`OB(O)O` was tested, and the Potency was “inactive”.
In the case of `CC(=O)c1nccs1`, the Potency is reported as “inactive”.
In the case of `CCCCCCCCCCCC(=O)OC`, the Potency is reported as “inactive”.
`Nc1nc2ccccc2[nH]1` was tested, and the Potency was “inactive”.
`C=CCNC(N)=S` was tested, and the Potency was “inactive”.
`CC1=CC(=O)CC(C)(C)C1` was tested, and the Potency was “inactive”.
In the case of `c1ccc2n[nH]nc2c1`, the Potency is reported as “inactive”.
With `[Na+]` the Potency was “inactive”.
With `C[Si](O[Si](C)(C)C)O[Si](C)(C)C` the Potency was “inactive”.
For `CCNC(=S)NCC`, the Potency was “inactive”.
In the case of `CCCCC(CC)CO` (centres undefined), the Potency is reported as “inactive”.
With `CCCCC/C(C=O)=C\c1ccccc1` the Potency was “inactive”.
With `CCCCCCCCCCCCCO` the Potency was “inactive”.
For `CCCCC1(COC(=O)CCC(=O)O)C(=O)N(c2ccccc2)N(c2ccccc2)C1=O`, the Potency was “inactive”.
In the case of `C=C(C)C(=O)O[C@H]1C[C@@H]2CC[C@@]1(C)C2(C)C`, the Potency is reported as “inactive”.
For `CC(=O)Nc1ccc2c(c1)Cc1cc(NC(C)=O)ccc1-2`, the Potency was “inactive”.
With `CCC(=O)/C=C/C1C(C)=CCCC1(C)C` (centres undefined) the Potency was “inactive”.
In the case of `Cc1ncc[nH]1`, the Potency is reported as “inactive”.
In the case of `Cc1cc(Cc2cc(C)cc(C(C)(C)C)c2O)c(O)c(C(C)(C)C)c1`, the Potency is reported as “inactive”.
In the case of `CCCCC(CC)COC(=O)c1ccc(N(C)C)cc1` (centres undefined), the Potency is reported as “inactive”.
With `C/C=C1/CC2C=CC1C2` (centres undefined) the Potency was “inactive”.
For `C=Cc1cccc(C)c1`, the Potency was “inactive”.
In the case of `CCN(CCN)c1cccc(C)c1`, the Potency is reported as “inactive”.
In the case of `COc1ccc(C(=O)c2ccccc2O)c(O)c1`, the Potency is reported as “inactive”.
In the case of `OC[C@H]1O[C@H](O[C@]2(CCl)O[C@H](CCl)[C@@H](O)[C@@H]2O)[C@H](O)[C@@H](O)[C@H]1Cl`, the Potency is reported as “inactive”.
`Cc1ccncc1` was tested, and the Potency was “inactive”.
In the case of `OCCc1ccccc1`, the Potency is reported as “inactive”.
In the case of `CN(C)CCOC(=O)COc1ccc(Cl)cc1`, the Potency is reported as “inactive”.
